Source: PubChem BioAssay AID1159580 (chemical genetic matrix, 2015)
Among all 5,500 compounds or so, about 2,000 (36%) were called active. About 18% were inconclusive and are not listed. No stated cut-off is given here; in the data, active means normalized growth mostly below about 0.91 (no sharp cut-off); inconclusive means no clear call, values can overlap the other calls; inactive means mostly above about 0.92. This is one part of the list.

Assay: chemical genetic growth profiling, strain panel (AID 1159580);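 further: tested at 20 µM; growth read once vehicle control cultures reached saturation at 30 °C; 1 = growth at the plate median or of vehicle wells; lower values mean less growth of the strain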
Settings: S. cerevisiae deletion strains, growth OD

Measured: normalized growth

CCCN1CC(CSC)CC2c3cccc4[nH]cc(c34)CC21 (stereo unspecified)
inactive: locus YAL040C, strain CLN3, active compounds read low 1 | locus YCL061C, strain MRC1 (second series), active compounds read low 0.998 | locus YDR150W, strain NUM1, active compounds read low 0.997 | locus YDR363W, strain ESC2, active compounds read low 0.989 | locus YER002W, strain NOP16, active compounds read low 1.01 | locus YGR078C, strain PAC10, active compounds read low 1.01 | locus YMR307W, strain GAS1, active compounds read low 0.999 | locus YNL128W, strain TEP1, active compounds read low 1.02 | locus YNL153C, strain GIM3, active compounds read low 0.998 | locus YNL175C, strain NOP13, active compounds read low 1.02 | locus YNL197C, strain WHI3, active compounds read low 1.01 | locus YNL224C, strain SQS1, active compounds read low 1.08 | locus YOR083W, strain WHI5 (second series), active compounds read low 1.02

COC(=O)[C@H](Cc1ccccc1)NC(=O)/C(=C1\OC(=O)C(c2ccccc2)=C1O)c1ccccc1
inactive: locus YHR030C, strain SLT2, active compounds read low 1.05 | locus YHR079C, strain IRE1, active compounds read low 1.06 | locus YJL095W, strain BCK1, active compounds read low 0.998 | locus YJR066W, strain TOR1, active compounds read low 0.992 | locus YLR113W, strain HOG1, active compounds read low 0.961 | locus YNL183C, strain NPR1, active compounds read low 0.98 | locus YOR231W, strain MKK1, active compounds read low 1.04 | locus YPL256C, strain CLN2, active compounds read low 1.05
